Measured values published in ChEMBL document CHEMBL3988442, “University of Dundee, Small-Polar-MMV Screening Library” (2021).

Key:
[1] = target: T1, Aspartate--tRNA(Asp/Asn) ligase (Mycobacterium tuberculosis (strain ATCC 25618 / H37Rv)) (UniProt P9WFW3); assay: Assay for Asp RNA synthetase-1 from Mycobacterium tuberculosis; format: functional; parameters: scale not given: direction of the effect not stated beside the values; conditions: 30 µM; note: in the data most compounds retested in dose-response had high values
T1 sequence (whole entry): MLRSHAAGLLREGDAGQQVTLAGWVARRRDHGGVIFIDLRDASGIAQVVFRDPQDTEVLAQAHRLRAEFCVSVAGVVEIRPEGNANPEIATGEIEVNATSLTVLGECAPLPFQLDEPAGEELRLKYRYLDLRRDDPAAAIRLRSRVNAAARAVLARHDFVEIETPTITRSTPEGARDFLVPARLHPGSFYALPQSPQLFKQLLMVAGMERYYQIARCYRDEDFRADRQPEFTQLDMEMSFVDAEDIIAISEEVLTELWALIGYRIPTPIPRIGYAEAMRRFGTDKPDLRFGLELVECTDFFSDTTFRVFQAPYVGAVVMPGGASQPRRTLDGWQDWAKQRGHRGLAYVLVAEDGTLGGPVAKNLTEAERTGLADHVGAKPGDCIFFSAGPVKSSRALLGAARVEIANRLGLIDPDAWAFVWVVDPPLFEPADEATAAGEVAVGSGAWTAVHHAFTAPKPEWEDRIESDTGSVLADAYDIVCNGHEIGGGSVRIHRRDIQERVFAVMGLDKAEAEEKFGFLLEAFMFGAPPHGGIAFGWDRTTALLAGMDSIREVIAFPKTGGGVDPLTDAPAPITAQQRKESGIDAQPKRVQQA

[2] = target: Shiga toxin 2 (Escherichia coli O157:H7) (UniProt P09385+P09386); assay: E. coli 0.157:H7 Shiga Toxin SOP - stx2 screening assay; format: functional; parameters: scale not given: direction of the effect not stated beside the values; conditions: 30 µM

SMILES | Percent Effect [1] | Percent Effect [2]
CC(C)N(C)C(=O)C1=NOC2(CCN(C(=O)c3ccncc3)C2)C1 (centres undefined) | -1.05% | -7.21%
COCCN1CCC(NCc2ccc(C#N)cc2)C1 (centres undefined) | -2.03% | -49.3%
CCC(=O)N(C)C1CCN(Cc2ncc(C)c(OC)c2C)CC1 | -0.759% | -19.9%
CC(C)CC1SCC(=O)Nc2c1cnn2-c1ccc(F)cc1 (centres undefined) | -3.46% | 0.343%
COc1ccc(F)cc1S(=O)(=O)NCC(c1cccn1C)N(C)C (centres undefined) | -5.43% | 9.89%
Cc1cccc(CN2C[C@@H]3COC[C@]3(COc3ccc(C#N)cn3)C2)n1 | -4.33% | -13.9%
O=C1NCCN(CC2CC2)C12CCN(Cc1ccco1)CC2 | 24.3% | -8.3%
c1ncn(CC2CCCN(Cc3nc(C4CC4)no3)C2)n1 (centres undefined) | -2.51% | -1.62%
O=C(c1cccc(Cl)c1)N1CCCn2c(CN3CCCCC3)nnc2C1 | -2.93% | -13.3%
Cc1ccc(=O)n(CC2(O)CCN(Cc3ccsc3)CC2)n1 | -3.38% | 12.7%
Cn1cc(NC(=O)Cn2c(CS(C)(=O)=O)nc3ccccc32)cn1 | -0.299% | 1.48%
CN(CCN1CCOCC1)C(=O)CCc1cccc(Cl)c1 | -4.7% | -13.5%
COc1ccc(-c2noc(C(=O)NCCN3CCCCC3)n2)cc1OC | -1.25% | -77.4%
CC(NC(=O)C1=NN(C)C(=O)CC1)c1ccc(F)cc1F (centres undefined) | -4.46% | -6.55%
c1cnc(N2CCC3(CCN(Cc4ccncc4)CC3)CC2)nc1 | -2.46% | 1.18%
Cc1nnc2n1CCN(C(=O)c1cc(C)n(-c3ccccn3)c1C)C2 | 4.19% | 32.2%
CC(C)n1ccnc1C1CCN(C(=O)c2ccccc2)CC1 | -4.71% | 12.4%
